TLR4 MyD88 blk = inhibitors of human TLR4-MyD88 binding; inhibition, % at 10 µM; AID 811; O00206; Cell-based TLR4-MyD88 binding inhibition assay; actives 0.06% (n = 16,000); in the data active means inhibition above about 45%
NOTCH agonist = activates NOTCH signaling in reporter cells. NOTCH signaling luciferase reporter cells, luminescence. activation, % at 2.5 µM. actives 0.4% (n = 15,000). AID 434982; in the data active means activation above about 2.2%
rat GALR2 agon = agonists of rat galanin receptor 2 (GALR2); cell-based GALR2 agonist screen; activation, % at 10 µM; actives 0.5% (n = 16,000); AID 833; O08726; in the data active means activation above about 15%
S1P1 ag = S1P1 (human) receptor agonism. S1P1 agonist cell-based reporter assay. activation, % at 4.5 µM. actives 1.5% (n = 16,000); in the data active means activation above about 80%
Large screens that a line does not name were inactive. Shown are actives, neighbours in structure and some others; about 2.6% of the full set was active somewhere.

CN(C)c1ccc(/C=C/c2ccccc2)cc1	none
Cc1oc(-c2ccc(Cl)cc2)cc1-c1ccn[nH]1	none
Cc1cc(C)nc(Sc2ccc(C(F)(F)F)cc2[N+](=O)[O-])n1	none
CC(=O)Nc1ccc(/C=N/NC(=O)c2ccc(C(C)(C)C)cc2)cc1	none
Cc1c(Cc2ccc(F)cc2)c(=O)oc2cc(OC(=O)c3ccco3)ccc12	none
CNC(=O)c1c(C)csc1N	none
N#Cc1sc2nc3ccccc3n2c1/N=C/c1cccs1	none
CC1CS(=O)(=O)CCO1 (stereo not drawn)	none
FC(F)(F)c1ccn(-c2nc(-c3ccccc3)ns2)n1	none
O=C(OC1CCSC1)c1cc(C(F)(F)F)cc(C(F)(F)F)c1 (stereo not drawn)	S1P1 ag 120 (no result: NOTCH agonist)
COc1ccc(Nc2nc3ccccc3nc2-c2ccccc2)cc1	none
O=[N+]([O-])c1cc(C(F)(F)F)cc([N+](=O)[O-])c1N1CCSCC1	S1P1 ag 99
O=S(=O)(Nc1cc(C(F)(F)F)cc(C(F)(F)F)c1)c1cccc2nsnc12	S1P1 ag 89
O=S(=O)(Nc1ccc(C(F)(F)F)cc1Cl)c1cc(Br)c(Cl)s1	S1P1 ag 113
CCOC(=O)/C(C#N)=C/Nc1nc2ccc(C)cc2s1	S1P1 ag 87
COc1ccc(/C=C2\CC/C(=C\c3ccc(OC)c(OC)c3)C2=O)cc1OC	none
O=C1/C(=C/c2cccs2)CC/C1=C\c1cccs1	S1P1 ag 81
O=[N+]([O-])c1cc(C2SCCS2)ccc1SC1CCCCC1	S1P1 ag 86
COc1ccc2[nH]c(=S)[nH]c2c1	none
O=C1NC(=O)C(CCCCO)N1 (stereo not drawn)	none
O=C(Nc1cccc2[nH]ccc12)C1CCCCC1	NOTCH agonist 2.3
COc1ccc(CCN2C(=O)CSC2=Nc2ccc(C(C)C)cc2)cc1OC	S1P1 ag 108
CSC1=NCN(Cc2ccccc2)CN1	none
CCOC(=O)c1ccc(NC(=S)NC)cc1	NOTCH agonist 2.9
NNC(=O)CNS(=O)(=O)c1cccc2nsnc12	none
COC(=O)c1cc(NC(=O)/C=C/c2ccc(OC)c(OC)c2Cl)ccc1N1CCOCC1	S1P1 ag 85
N#Cc1c2ccccc2cn1Cc1cccc(Cl)c1	S1P1 ag 93 (no result: TLR4 MyD88 blk)
O=C(Nc1ccccc1)OCc1cc(-c2ccccc2)c(C(F)(F)F)s1	S1P1 ag 94
COc1ccc(Oc2ccc([N+](=O)[O-])cc2)cc1	none
COc1ccc(Oc2ccc([N+](=O)[O-])c(Oc3ccc(OC)cc3)n2)cc1	S1P1 ag 88
O=S(=O)(NCCSCc1csc2ccc(Cl)cc12)c1ccc(Cl)cc1	S1P1 ag 90
NNC(=O)c1ccccc1-n1cccc1	none
COc1ccc(Cl)cc1N1C(=O)C=C(c2ccccc2)C1=O	none
O=C(Nc1ccc(F)c(Cl)c1)c1cc(Br)ccc1O	S1P1 ag 109
Cc1nc(N)[nH]c(=O)c1Cc1c(Cl)cccc1Cl	none
COc1ccc2nsnc2c1	none
COc1ccc2nonc2c1	rat GALR2 agon 139
CSc1cccc(NC(=O)CN2CCCCC2)c1	none
Cc1cc(-c2onc(C)c2C(=O)Sc2cccc(C(F)(F)F)c2)no1	none
CN(C)c1ccc(/C=C/c2cc[n+](Cc3ccc(F)cc3)cc2)cc1	TLR4 MyD88 blk 51
N#Cc1cnn2c1[nH]c(=O)c1ccccc12	none
CC(C)(C)c1ccc(NC(=O)c2ccc(N3C(=O)CSCC3=O)cc2)cc1	S1P1 ag 93 (no result: TLR4 MyD88 blk)
FC(F)(F)c1cc(-c2ccc(-c3ccn[nH]3)o2)cc(C(F)(F)F)c1	S1P1 ag 102
CC(C)(C)S(=O)(=O)/C(C#N)=C/N=S(C)(=O)c1ccccc1 (stereo not drawn)	none
COc1ccccc1C1CCN(c2ccc(CO)cc2[N+](=O)[O-])CC1	S1P1 ag 92
FC(F)(F)COc1ccc(OCC(F)(F)F)c(-c2ccn[nH]2)c1	none
O=S(=O)(O)c1ccc2[nH]c(=S)[nH]c2c1	rat GALR2 agon 60
O=C(Cc1nn[nH]n1)Nc1ccc(F)c(Cl)c1	none (no result: NOTCH agonist)
Brc1ccc(-n2cccc2)nc1	S1P1 ag 86
CCOC(=O)/C(C)=N/Nc1cc(C(F)(F)F)ccc1N1CCOCC1	none
Cn1c(-c2ncc(C(F)(F)F)cc2Cl)n[nH]c1=S	S1P1 ag 93
COc1ccc(OCC(O)CNC(=O)c2nccnc2C(=O)O)cc1 (stereo not drawn)	none
COc1ccc(N=Nc2ccc(OC)c(OC)c2)cc1OC	S1P1 ag 93
Cc1c(NC(=O)C2CCCCC2)cccc1[N+](=O)[O-]	none
c1ccc(-c2nsc(-n3ccc(-c4cccs4)n3)n2)cc1	rat GALR2 agon 20
COc1ccc(/C=C/c2nc3ccccc3s2)cc1OC	S1P1 ag 85
Cc1c(C)c(C)c(C(=O)c2ccccc2C(=O)NN)c(C)c1C	S1P1 ag 81

Compound activity from PubChem.
